# Shown are actives, neighbours in structure and some others; about 1.6% of the full set was active somewhere.
# IkB signaling = IkB Signaling. ABC-DLBCL IkBa-CBG/CBR dual luciferase ratio, 4 h; response scale: scaled: untreated 0%, proteasome inhibitor 100%. Potency, µM (doses to about 57.1 µM), for the others: at the highest dose IkBa stabilization activation. 0.04% of 110,000 active. AID 445, 2006; active = well fitted curve in the direction sought with a large enough effect in the signal ratio, not every such curve was filed as active; inconclusive = small, poorly fitted or top-dose-only effect, or a change in a side signal; the % refers to the signal ratio;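 note: the direction sought is a rising ratio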
#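 In this assay, an IκBα–CBG68 fusion accumulates when IKK-driven degradation is blocked; native CBR normalizes for cell number. OCI-Ly3 cells were treated 4 h with compound and doxycycline, then green and red light read after Chroma-Glo addition.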
# Imprint erasure = qHTS Assay for Compounds that Induce Erasure of Genomic Imprints; mouse ES Peg3-LacZ reporter, beta-gal luminescence, 40 h; Potency, µM (top dose mostly 60.7 µM), inactives show at the top dose activity change, positive = activation, hits mostly activators; 0.02% of 110,000 active; AID 1948, 2009
#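 Each well holds 300 Peg3LacZ-Neo (maternal) female ES cells incubated 40 h at 37C, 5% CO2. LacZ is measured by BetaGlo luminescence, with AC50 and maximum efficacy derived from dose-response curves.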
# p53ts 32C kill = qHTS Screen for Compounds that Selectively Target Cancer Cells with p53 Mutations: Cytotoxicity of p53ts Cells at the Permissive Temperature. H1299-p53A138V at 32C, ATP luminescence viability, 24 h. Potency, µM (series often up to 46.1 µM), for inactives: at the top dose activity change, negative = cytotoxicity, actives largely listed as cytotoxic. 0.93% of 130,000 active;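 note: 0% = DMSO and -100% = full killing by reference compound; nearly all actives have a fitted effect of over 55% in size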
#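 ATP-content luminescence (ATPlite) read-out after 24 h compound exposure at 32C in H1299-p53A138V cells (600/well). Tested up to 46 uM. Normalized to DMSO (0%) and 100 uM tamoxifen (100% killing); Hill-fit AC50.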
# p53ts 39C tox = qHTS Screen for Compounds that Selectively Target Cancer Cells with p53 Mutations: Cytotoxicity of p53ts Cells at the Nonpermissive Temperature; H1299-p53A138V viability at 39C, ATP luminescence, 24 h; Potency, µM (doses to about 46.1 µM), without a hit: at the top dose activity change, negative = cell killing, hits mostly cytotoxic; 1.5% of 130,000 active; AID 902, 2007; note: % is set by controls: 0 for no effect and ±100 for the full control effect; nearly all actives have a fitted effect of over 55% in size
# * = called active by the depositor; u = inconclusive; x = no result shown; ! = not confirmed by another sample; [ ] = remark or other dose. Unless noted, calls come from the whole dose curve; as a rule, active = well fitted curve in the direction sought with a large enough effect; inconclusive = small, poorly fitted or top-dose-only effect, or another doubt; inactive = no such curve, though single readings can be large; an effect the other way counts as inactive or inconclusive. Potency is the fitted concentration of half-maximal effect.
SMILES,IkB signaling,Imprint erasure,p53ts 32C kill,p53ts 39C tox
Cc1ccc2nc(-c3ccccc3)cn2c1,u,-93%,0.5µM*,0.63µM*
Cc1ccc(NS(=O)(=O)c2ccc3[nH]c4c(c3c2)CCCCCC4)cc1,-1%,-7%[10.9 µM],-3%,u
Cc1oc2c(cc(NS(=O)(=O)c3ccc(Br)cc3)c3ccccc32)c1C(=O)OCc1ccccc1,u,-18%[10.9 µM],-21%,20µM*
O=C(NCCc1ccccc1)C(=O)NCC(c1cccnc1)N1CCN(c2ccc(F)cc2)CC1 (configuration not stated),-3%,-19%[10.9 µM],u,20µM*
O=C(NC1=NCCS1)c1cc2ccccc2o1,u,-73%,5µM*,5µM*
CCOc1cccc(-c2nc3ccccc3c(=O)o2)c1,u,-29%[10.9 µM],10µM*,10µM*
O=C(CCc1ccc(O)cc1)c1c(O)cc(O)cc1O[C@@H]1O[C@@H](CO)[C@@H](O)[C@@H](O)[C@H]1O,0%[11.4 µM],x,x,x
c1csc(-c2nnc(-c3ccc(N4CCOCC4)cc3)o2)c1,2%,-63%,13µM*,13µM*
CNC(=O)[C@@H]1O[C@@H](n2cnc3c(N)ncnc32)[C@@H](O)[C@H]1O,u,x,-13%,-10%
CCC(=O)Nc1ccc2c(c1)nc1n2CCSC1,-1%,-6%,-11%,8%
Cc1nn2c(=O)cc(COC(=O)c3cccc(NC(=O)c4ccc(C(C)(C)C)cc4)c3)nc2s1,u,-12%[10.9 µM],2.5µM*,2.5µM*
CN1C[C@@H](O)[C@@H](O)[C@@H](O)[C@@H]1CO,-3%,x,x,x
Clc1ccc([C@@H](c2ccccc2Cl)C(Cl)Cl)cc1,18%,x,x,x
COc1ccc(-c2cn3ccc4ccccc4c3n2)cc1,x,x,u,11µM*
Nc1ncnc2c1ncn2[C@@H]1O[C@@H](C(=O)NC2CC2)[C@H](O)[C@@H]1O,u,x,-9%,8%
N[C@H](Cc1ccc(O)c(I)c1)C(=O)O,-2%,x,x,x
CCOc1ccccc1N1CC(c2nc3ccccc3n2CCOc2ccc(C(C)(C)C)cc2)CC1=O (configuration not stated),-2%,-11%[10.9 µM],u,13µM*
CCOc1ccc(NC(=O)c2nccnc2CO)cc1,u,-88%,13µM*,10µM*
O=S(=O)(c1ccccc1)c1nc(-c2ccc(F)cc2)oc1NCc1ccccc1,-2%,-7%[10.9 µM],7%,-8%
CCN1C(=O)[C@@H]2[C@H]3C(=CC[C@H]2C1=O)C(=O)[C@H]1OC1[C@H]3O (some centres not stated),x,x,6%[9.22 µM],-6%[9.22 µM]
COc1ccc(-c2cc(C(=O)OCC(=O)N3CCCC3)c3ccccc3n2)cc1,u,-43%,13µM*,6.3µM*
COc1ccc2c(c1)CCc1c(C(=O)Nc3cnn(Cc4ccc(Cl)cc4Cl)c3)noc1-2,u,-6%[10.9 µM],-11%,-30%
CCc1ccc(NC(=O)c2ccc(F)c(S(=O)(=O)NC3CCCCCC3)c2)cc1,u,-20%[10.9 µM],16%,-9%
CCC(C)c1ccc(OCC(=O)Nc2ccc(-c3nc4ncccc4o3)cc2)cc1 (configuration not stated),-1%,-18%[10.9 µM],u,10µM*
C=CCc1c(C)nc2nc(SCC(=O)Nc3ccc(C)c(C)c3)nn2c1C,u,-15%[10.9 µM],-12%,13µM*
SMILES,IkB signaling,Imprint erasure,p53ts 32C kill,p53ts 39C tox
CCc1cccc(-n2nnc(-c3nsc(NC(=O)c4cccs4)n3)c2C)c1,-1%,-20%[10.9 µM],-19%,10µM*
CCOc1ccccc1N1CC(c2nc3ccccc3n2CCCCOc2cc(C)ccc2C)CC1=O (configuration not stated),u,-8%[10.9 µM],u,u
CCCN1CCN(CCCNC(=O)c2cc3c(s2)-c2c(C)cccc2OC3)CC1,u,-18%[10.9 µM],u,10µM*
COc1ccc(C)cc1Nc1nc(N)c2cc(OC)c(OC)cc2n1,u,8%[10.9 µM],20µM*,20µM*
COc1cc(NS(=O)(=O)c2ccc3oc(=O)c4ncn(C)c4c3c2)cc(OC)c1,4%,8%[10.9 µM],-29%,u
Cc1ccc(S(=O)(=O)N(CC(=O)O)Cc2cccc(C)c2)cc1,x,x,-6%,7%
Cc1cccn2cc(-c3ccccc3)nc12,3%,-82%,13µM*,u
Nc1ccc2oc(-c3ccccc3Br)nc2c1,2%,-20%[10.9 µM],13µM*,13µM*
CCOc1ccc(NS(=O)(=O)c2ccc(C)c(C(=O)O)c2)cc1,x,x,-7%,-3%
NCCc1ccc(O)c(O)c1,-1%,-41%,13µM*!,u
COC(=O)C1C(=O)c2c([nH]c(C(=O)OCC3CCCO3)c2C)CC1C (configuration not stated),-3%,-18%,13µM*,u
CC(C)c1nnc(NC(=O)c2nc(S(=O)(=O)Cc3ccccc3)ncc2Cl)s1,-2%,-31%[10.9 µM],20µM*,6.3µM*
C=CCN1C(=O)C2C(C(=O)NCc3ccccc3)C3(C)C=CC2(O3)C1C(=O)NC(C)(C)C (configuration not stated),-1%,10µM*,10%,-1%
Cc1ccc(S(=O)(=O)N(CC(=O)O)c2ccc(Cl)cc2)cc1,x,x,12%,0%
Cc1ccccc1-c1nc2cc(N)ccc2o1,1%,-57%,u,u
O=C(O)/C=C\[C@H](O)c1ccc(Cl)cc1,27%,x,-14%,-3%
Cn1c(=O)c2sccc2n2c(CCC(=O)N3CCN(c4ccc(F)cc4)CC3)nnc12,2%,-13%[10.9 µM],0%,1%
COc1ccccc1C(=O)Nc1onc2c1CCCC2,-3%,-48%[10.9 µM],u,-28%
CC(=O)c1ccc(NC(=O)/C=C/c2ccc(C)o2)cc1,u,-11%[10.9 µM],7.9µM*,10µM*
CC1=C/C(=N/O)C([C@H]2C=C(C)CC(C)(C)[C@@H]2O)C(C)(C)C1 (some centres not stated),0%[11.4 µM],-14%[10.9 µM],2%[9.22 µM],1%[9.22 µM]
O=C(NCCCN1CCN(c2ccccc2F)CC1)c1cc2c(s1)-c1ccccc1OC2,u,-11%[10.9 µM],u,13µM*
Cc1cccc(Cn2ccn(Cc3ccc(Cl)cc3)c(=O)c2=O)c1,u,8%[10.9 µM],u,32µM*
NS(=O)(=O)c1ccc(CCNc2nc3c(-c4cccc(F)c4)nnn3c3ccc(Cl)cc23)cc1,u,-22%[10.9 µM],-8%,6%
Cc1ccc2nc(-c3sc4nc(C)ccc4c3N)[nH]c2c1,x,x,13µM*,10µM*
CC1CCCN(CCCNC(=O)c2ccc3c(c2)N(Cc2cccc(Cl)c2)C(=O)c2ccccc2S3(=O)=O)C1 (configuration not stated),0%,-17%[10.9 µM],3%,13µM*
Cc1cc(O)c2c(C)c(CC(=O)NCc3ccccc3Cl)c(=O)oc2c1,-1%,27%[10.9 µM],5%,-12%
CC1=CC(=O)CC(C)(C)[C@@]1(O)/C=C\C(C)=C\C(=O)O,-1%[11.4 µM],x,x,x

# Compound activity (PubChem)
